According to PubChem BioAssay AID1159580 (chemical genetic matrix, 2015):
Where “and” joins values, the source holds several entries; their conditions need not be identical. Equal values may be shown once. Among all 5,500 compounds or so, about 2,000 (36%) were called active. Inconclusive results (about 18%) are left out. Cut-off read from the data, not from the text of the source: active = normalized growth mostly below about 0.91 (no sharp cut-off); inconclusive = no clear call, values can overlap the other calls; inactive = mostly above about 0.92. The list shows a part of the results.

Assay: chemical genetic growth profiling, strain panel (AID 1159580);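 note: tested at 20 µM; growth read once vehicle control cultures reached saturation at 30 °C; 1 = growth at the plate median or of vehicle wells; lower values mean less growth of the strain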
Conditions: S. cerevisiae deletion strains, growth OD

Measured: normalized growth

Cc1cc(=O)oc2cc(O)c(O)cc12
active: locus YER155C, strain BEM2 (second series), hits give low values 0.787
inactive: locus YAL021C, strain ccr4, hits give low values 1.01 | locus YAL026C, strain drs2, hits give low values 0.996 | locus YAL030W, strain snc1, hits give low values 1 | locus YBL061C, strain skt5, hits give low values 0.999 | locus YBR009C, strain hhf1, hits give low values 0.963 | locus YBR021W, strain FUR4, hits give low values 1.02 | locus YBR023C, strain chs3, hits give low values 0.998 | locus YBR171W, strain sec66, hits give low values 0.987 | locus YBR229C, strain ROT2, hits give low values 1 | locus YBR231C, strain swc5, hits give low values 0.995 | locus YBR279W, strain paf1, hits give low values 0.987 | locus YCL011C, strain gbp2, hits give low values 0.994 | locus YCL016C, strain dcc1, hits give low values 1 | locus YCL029C, strain bik1, hits give low values 0.974 | locus YCL061C, strain MRC1, hits give low values 0.989 | locus YCL069W, strain vba3, hits give low values 0.99 | locus YCR088W, strain abp1, hits give low values 1 | locus YDL005C, strain med2, hits give low values 0.98 | locus YDL035C, strain GPR1, hits give low values 0.973 | locus YDL040C, strain nat1, hits give low values 0.983 | locus YDL074C, strain BRE1, hits give low values 0.976 | locus YDL101C, strain DUN1, hits give low values 0.958 | locus YDL134C, strain PPH21, hits give low values 0.955 | locus YDL185W, strain tfp1, hits give low values 0.979 | locus YDL192W, strain arf1, hits give low values 0.961 | locus YDR001C, strain nth1, hits give low values 0.998 | locus YDR069C, strain doa4, hits give low values 0.994 | locus YDR101C, strain arx1, hits give low values 0.973 | locus YDR137W, strain rgp1, hits give low values 0.964 | locus YDR159W, strain sac3, hits give low values 0.997 | locus YDR162C, strain NBP2, hits give low values 0.985 | locus YDR195W, strain ref2 1.05 | locus YDR297W, strain sur2, hits give low values 0.995 | locus YDR318W, strain mcm21, hits give low values 0.966 | locus YDR334W, strain swr1, hits give low values 0.99 | locus YDR335W, strain msn5, hits give low values 0.994 | locus YDR388W, hits give low values 0.99 | locus YDR392W, strain spt3, hits give low values 0.91 | locus YDR502C, strain sam2, hits give low values 0.974 | locus YEL003W, strain gim4, hits give low values 0.981 | locus YEL037C, strain rad23, hits give low values 0.991 | locus YEL061C, strain CIN8 (second series), hits give low values 0.988 | locus YEL061C, strain CIN8, hits give low values 0.999 | locus YER015W, strain faa2, hits give low values 0.998 | locus YER016W, strain bim1, hits give low values 0.995 | locus YER110C, hits give low values 0.973 | locus YER111C, strain swi4, hits give low values 1.01 | locus YER155C, strain BEM2, hits give low values 1.01 | locus YER167W, strain BCK2, hits give low values 1.02 | locus YFR010W, strain ubp6, hits give low values 0.997 | locus YGL078C, strain dbp3, hits give low values 0.959 | locus YGL086W, strain mad1, hits give low values 0.993 | locus YGL167C, strain pmr1, hits give low values 0.99 | locus YGL173C, strain kem1, hits give low values 0.978 | locus YGL227W, strain vid30, hits give low values 1 | locus YGL240W, strain doc1, hits give low values 0.952 | locus YGL248W, strain PDE1, hits give low values 0.98 | locus YGL253W, strain hxk2, hits give low values 1 | locus YGR078C, strain PAC10, hits give low values 0.983 | locus YGR135W, strain pre9, hits give low values 0.957 | locus YGR229C, strain SMI1, hits give low values 0.974 | locus YGR252W, strain gcn5, hits give low values 0.79 | locus YHR013C, strain ard1, hits give low values 0.985 | locus YHR027C, strain rpn1, hits give low values 1 | locus YHR030C, strain SLT2, hits give low values 1.01 and 0.905 | locus YHR079C, strain IRE1 (second series), hits give low values 1.01 | locus YHR079C, strain IRE1, hits give low values 0.901 | locus YHR094C, strain hxt1, hits give low values 1.02 | locus YHR129C, strain ARP1, hits give low values 0.999 | locus YHR142W, strain chs7, hits give low values 0.958 | locus YHR200W, strain rpn10, hits give low values 0.972 | locus YIL066C, strain RNR3, hits give low values 1 | locus YIL073C, strain SPO22, hits give low values 1 | locus YIL125W, strain kgd1, hits give low values 1.01 | locus YIR030C, strain dcg1, hits give low values 0.99 | locus YJL092W, strain hpr5, hits give low values 0.993 | locus YJL095W, strain BCK1 (second series), hits give low values 0.998 | locus YJL095W, strain BCK1, hits give low values 0.932 and 0.924 | locus YJL115W, strain asf1, hits give low values 0.994 | locus YJL129C, strain trk1, hits give low values 1.05 | locus YJL134W, strain LCB3, hits give low values 1.01 | locus YJL154C, strain vps35, hits give low values 1.01 | locus YJL164C, strain tpk1, hits give low values 0.973 | locus YJL166W, strain qcr8, hits give low values 0.995 | locus YJL168C, strain set2, hits give low values 1 | locus YJL187C, strain SWE1 (second series), hits give low values 0.991 | locus YJL187C, strain SWE1, hits give low values 0.999
